Source: the supplement of paper PMC11732987, “Enantioselective OTUD7B fragment discovery through chemoproteomics screening and high-throughput optimisation” (Communications Chemistry, 2025)

Tests used:
Experiment in all cases: log2 ratio of Biotin-Ahx-Ub-VS probe labelling (fragment/DMSO); higher = less target engagement (more negative = stronger competition), active = hit call of the paper (q ≤ 0.05, log2 ratio ≤ -1)
Settings in all cases: compound concentration: 200 uM; treatment time: 3 h
[1] = biological target: T1, OTUD6B (UniProt Q8N6M0)
T1 sequence (whole entry): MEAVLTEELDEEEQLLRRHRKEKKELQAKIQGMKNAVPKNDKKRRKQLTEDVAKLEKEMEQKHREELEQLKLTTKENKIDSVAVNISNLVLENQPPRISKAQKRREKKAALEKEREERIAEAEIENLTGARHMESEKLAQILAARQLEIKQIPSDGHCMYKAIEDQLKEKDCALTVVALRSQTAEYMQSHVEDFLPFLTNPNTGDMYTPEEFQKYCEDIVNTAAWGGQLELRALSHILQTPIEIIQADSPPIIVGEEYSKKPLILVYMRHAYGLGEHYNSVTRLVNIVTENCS
Summary of the method: (§1)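 HEK293T lysate (495 µg per sample, in Tris/CHAPS/IGEPAL buffer with protease inhibitors) was treated in triplicate with fragment at 200 µM or with DMSO for 3 h. It was then treated with Biotin-Ahx-Ub-VS (0.5 µM final) for 1 h. Labelled DUBs were NeutrAvidin-enriched, digested with LysC and trypsin, and run by diaPASEF LC-MS/MS. Spectronaut label-free quantities were global-median-normalised. Values are average log2 ratios fragment/DMSO by unpaired t-test, using proteins with ≥2 unique peptides.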

[2] = biological target: T2, OTUD7B (UniProt Q6GQQ9)
T2 sequence (whole entry): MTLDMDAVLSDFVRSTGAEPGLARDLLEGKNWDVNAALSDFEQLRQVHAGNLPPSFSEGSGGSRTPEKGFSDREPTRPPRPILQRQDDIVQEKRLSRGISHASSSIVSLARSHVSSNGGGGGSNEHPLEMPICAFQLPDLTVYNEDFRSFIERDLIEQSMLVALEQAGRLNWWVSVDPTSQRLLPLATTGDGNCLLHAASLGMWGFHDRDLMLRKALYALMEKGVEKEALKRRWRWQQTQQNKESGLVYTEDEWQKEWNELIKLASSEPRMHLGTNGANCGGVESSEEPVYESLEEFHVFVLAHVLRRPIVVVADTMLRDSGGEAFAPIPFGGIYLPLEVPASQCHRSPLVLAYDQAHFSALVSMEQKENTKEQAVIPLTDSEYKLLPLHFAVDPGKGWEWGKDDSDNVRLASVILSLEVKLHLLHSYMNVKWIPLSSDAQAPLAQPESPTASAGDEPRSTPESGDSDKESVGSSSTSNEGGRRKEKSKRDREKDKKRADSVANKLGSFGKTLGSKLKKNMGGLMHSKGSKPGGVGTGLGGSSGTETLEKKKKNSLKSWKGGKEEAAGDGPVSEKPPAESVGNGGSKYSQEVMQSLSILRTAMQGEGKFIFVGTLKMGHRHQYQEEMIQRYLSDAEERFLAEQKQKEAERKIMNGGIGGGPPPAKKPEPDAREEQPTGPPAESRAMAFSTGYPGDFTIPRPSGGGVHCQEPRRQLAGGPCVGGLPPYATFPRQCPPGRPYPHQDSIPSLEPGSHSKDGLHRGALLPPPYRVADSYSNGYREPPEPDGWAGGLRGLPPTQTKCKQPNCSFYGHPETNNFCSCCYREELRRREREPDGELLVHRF
Summary of the method: as §1

[3] = biological target: PRPF8 (UniProt Q6P2Q9)
Summary of the method: as §1

[4] = biological target: T3, PSMD7 (UniProt P51665)
T3 sequence (whole entry): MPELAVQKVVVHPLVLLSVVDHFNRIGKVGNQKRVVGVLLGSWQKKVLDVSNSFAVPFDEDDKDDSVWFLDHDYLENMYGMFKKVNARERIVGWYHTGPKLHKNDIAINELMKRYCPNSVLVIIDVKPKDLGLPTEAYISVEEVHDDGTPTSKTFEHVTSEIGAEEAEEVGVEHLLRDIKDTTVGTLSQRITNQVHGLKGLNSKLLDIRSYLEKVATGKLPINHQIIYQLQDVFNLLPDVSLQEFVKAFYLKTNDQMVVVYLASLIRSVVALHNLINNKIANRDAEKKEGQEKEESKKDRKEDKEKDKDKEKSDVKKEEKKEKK
Summary of the method: as §1

[5] = biological target: UCHL1 (UniProt P09936)
UCHL1, sequence (P09936 whole entry, looked up): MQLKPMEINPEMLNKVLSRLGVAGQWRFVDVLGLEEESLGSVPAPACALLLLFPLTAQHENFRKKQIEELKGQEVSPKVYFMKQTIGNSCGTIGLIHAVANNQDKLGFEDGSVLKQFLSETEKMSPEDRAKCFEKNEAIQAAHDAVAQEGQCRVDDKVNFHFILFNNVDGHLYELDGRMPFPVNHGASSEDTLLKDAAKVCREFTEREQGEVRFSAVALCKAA
Summary of the method: as §1

[6] = biological target: T4, UCHL3 (UniProt P15374)
T4 sequence (whole entry): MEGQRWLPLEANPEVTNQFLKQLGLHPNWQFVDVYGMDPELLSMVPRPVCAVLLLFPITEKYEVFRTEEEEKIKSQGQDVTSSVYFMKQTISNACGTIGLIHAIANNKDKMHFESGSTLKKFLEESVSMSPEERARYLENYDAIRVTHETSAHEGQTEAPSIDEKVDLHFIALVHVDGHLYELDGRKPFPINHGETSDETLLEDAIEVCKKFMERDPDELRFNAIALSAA
Summary of the method: as §1

[7] = biological target: T5, UCHL5 (UniProt Q9Y5K5)
T5 sequence (whole entry): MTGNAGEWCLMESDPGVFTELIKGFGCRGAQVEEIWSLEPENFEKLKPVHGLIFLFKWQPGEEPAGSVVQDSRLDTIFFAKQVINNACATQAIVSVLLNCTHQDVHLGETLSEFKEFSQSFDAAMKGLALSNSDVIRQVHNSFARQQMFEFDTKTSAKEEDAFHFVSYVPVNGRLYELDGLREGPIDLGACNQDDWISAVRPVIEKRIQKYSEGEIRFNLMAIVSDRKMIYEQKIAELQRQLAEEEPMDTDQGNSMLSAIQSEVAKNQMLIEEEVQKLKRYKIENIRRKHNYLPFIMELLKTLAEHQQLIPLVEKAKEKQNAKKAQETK
Summary of the method: as §1

[8] = biological target: USP10 (UniProt Q14694)
USP10, sequence (Q14694 whole entry): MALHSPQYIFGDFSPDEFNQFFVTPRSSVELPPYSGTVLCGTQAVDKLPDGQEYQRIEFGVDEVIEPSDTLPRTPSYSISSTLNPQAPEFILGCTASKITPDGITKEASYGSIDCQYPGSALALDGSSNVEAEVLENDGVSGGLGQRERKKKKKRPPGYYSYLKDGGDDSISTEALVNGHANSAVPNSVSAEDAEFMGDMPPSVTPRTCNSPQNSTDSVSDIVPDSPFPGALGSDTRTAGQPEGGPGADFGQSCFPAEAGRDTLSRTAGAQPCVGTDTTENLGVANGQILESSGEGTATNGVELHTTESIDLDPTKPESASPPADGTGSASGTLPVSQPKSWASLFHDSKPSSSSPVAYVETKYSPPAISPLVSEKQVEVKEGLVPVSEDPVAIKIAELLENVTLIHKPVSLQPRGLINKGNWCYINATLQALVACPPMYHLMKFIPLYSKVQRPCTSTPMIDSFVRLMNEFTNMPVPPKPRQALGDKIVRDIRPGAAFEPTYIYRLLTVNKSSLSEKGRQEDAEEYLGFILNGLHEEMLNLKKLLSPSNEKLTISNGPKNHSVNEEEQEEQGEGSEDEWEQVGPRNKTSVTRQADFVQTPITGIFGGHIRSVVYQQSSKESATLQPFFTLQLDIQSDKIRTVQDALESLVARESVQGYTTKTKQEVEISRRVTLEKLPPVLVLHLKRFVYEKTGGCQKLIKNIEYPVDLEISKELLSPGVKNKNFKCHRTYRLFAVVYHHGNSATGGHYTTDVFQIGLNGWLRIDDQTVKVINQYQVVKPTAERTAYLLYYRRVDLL
Summary of the method: as §1

[9] = biological target: T6, USP15 (UniProt Q9Y4E8)
T6 sequence (whole entry): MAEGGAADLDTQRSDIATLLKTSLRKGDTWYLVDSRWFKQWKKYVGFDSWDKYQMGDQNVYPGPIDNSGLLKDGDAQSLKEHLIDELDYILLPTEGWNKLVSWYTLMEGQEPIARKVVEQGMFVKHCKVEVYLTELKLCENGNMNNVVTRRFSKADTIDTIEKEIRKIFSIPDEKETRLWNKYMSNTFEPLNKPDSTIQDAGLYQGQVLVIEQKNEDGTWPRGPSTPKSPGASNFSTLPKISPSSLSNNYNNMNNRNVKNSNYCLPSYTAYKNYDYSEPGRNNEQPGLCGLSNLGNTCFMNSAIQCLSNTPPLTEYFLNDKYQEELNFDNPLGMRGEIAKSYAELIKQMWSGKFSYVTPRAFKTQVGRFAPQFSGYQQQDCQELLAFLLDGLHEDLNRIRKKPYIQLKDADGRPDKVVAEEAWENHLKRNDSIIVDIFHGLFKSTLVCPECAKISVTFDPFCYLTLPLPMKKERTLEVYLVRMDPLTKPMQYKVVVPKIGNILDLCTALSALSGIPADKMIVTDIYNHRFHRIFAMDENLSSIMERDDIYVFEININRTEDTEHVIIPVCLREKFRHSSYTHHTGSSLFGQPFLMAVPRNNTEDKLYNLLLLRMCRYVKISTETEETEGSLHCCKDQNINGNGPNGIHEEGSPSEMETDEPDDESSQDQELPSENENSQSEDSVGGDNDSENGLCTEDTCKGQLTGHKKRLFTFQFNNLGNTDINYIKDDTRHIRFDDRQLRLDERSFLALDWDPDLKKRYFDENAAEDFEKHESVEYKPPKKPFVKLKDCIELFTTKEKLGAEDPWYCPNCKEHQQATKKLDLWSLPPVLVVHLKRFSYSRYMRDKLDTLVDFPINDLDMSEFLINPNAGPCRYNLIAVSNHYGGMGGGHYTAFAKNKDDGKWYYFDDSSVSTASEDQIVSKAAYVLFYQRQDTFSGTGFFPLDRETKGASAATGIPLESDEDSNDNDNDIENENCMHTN
Summary of the method: as §1

[10] = biological target: USP16 (UniProt Q9Y5T5)
USP16, sequence (Q9Y5T5 whole entry, looked up): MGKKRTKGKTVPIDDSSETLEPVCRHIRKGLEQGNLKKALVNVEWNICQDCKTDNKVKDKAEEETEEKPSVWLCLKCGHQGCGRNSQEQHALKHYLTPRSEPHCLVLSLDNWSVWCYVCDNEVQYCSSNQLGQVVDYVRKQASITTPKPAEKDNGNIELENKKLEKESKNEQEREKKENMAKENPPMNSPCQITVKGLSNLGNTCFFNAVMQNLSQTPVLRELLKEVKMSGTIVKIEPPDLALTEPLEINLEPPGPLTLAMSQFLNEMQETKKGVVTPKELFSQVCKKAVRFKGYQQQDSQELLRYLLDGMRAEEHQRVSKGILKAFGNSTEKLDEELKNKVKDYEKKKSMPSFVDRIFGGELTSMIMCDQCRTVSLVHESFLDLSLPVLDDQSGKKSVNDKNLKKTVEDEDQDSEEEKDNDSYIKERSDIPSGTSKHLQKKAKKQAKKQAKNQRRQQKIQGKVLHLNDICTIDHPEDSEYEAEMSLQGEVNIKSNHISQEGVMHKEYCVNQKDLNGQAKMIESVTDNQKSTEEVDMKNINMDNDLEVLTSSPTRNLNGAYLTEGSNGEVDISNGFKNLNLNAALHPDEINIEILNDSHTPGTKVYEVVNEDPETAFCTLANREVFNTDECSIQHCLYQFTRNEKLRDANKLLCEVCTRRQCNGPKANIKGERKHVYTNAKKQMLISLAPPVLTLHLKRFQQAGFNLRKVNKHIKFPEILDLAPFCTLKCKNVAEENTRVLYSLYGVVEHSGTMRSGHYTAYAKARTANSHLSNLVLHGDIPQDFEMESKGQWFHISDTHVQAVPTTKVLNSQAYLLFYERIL
Summary of the method: as §1

Measured: log2 ratio of Biotin-Ahx-Ub-VS probe labelling

O=C(CCl)N1CCCN(C(=O)c2ccc(Cl)cc2)CC1
active: [5] -1.68
inactive: [1] -0.316 | [2] -0.767 | [3] 0.0935 | [4] -0.253 | [6] 0.267 | [7] -0.389 | [8] 0.0223 | [9] -0.429 | [10] -0.13
